Shown are actives, neighbours in structure and some others; about 1.8% of the full set was active somewhere.
hERG WT inh: KCNH2 (human, wildtype) channel inhibition; Q12809; U2OS, BacMam KCNH2, thallium flux FluxOr; hits give low values; activity change, % at 1.84 µM; hit rate 0.37% among 340,000;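 active = maximum activity change below -70%; inconclusive = maximum activity change between -70% and -50%; inactive = maximum activity change above -50%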; also: % is scaled to controls: 0 for no effect and ±100 for the full control effect
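U2OS cells transduced with wild-type KCNH2 virus are loaded with FluxOr dye for 45 min, and thallium flux is measured in kinetic reads before and after stimulation buffer. Rate constants are normalized to DMSO controls.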
A-T KAP1 phos: candidate therapy for ataxia-telangiectasia | F2112 A-T fibroblasts, KAP-1 phosphorylation AlphaLISA; neocarzinostatin DNA damage 30 min before lysis | Potency, µM (top dose mostly 57.5 µM), for inactives: at the top dose activation, most hits filed as activators | hit rate 0.19% among 320,000; also: potency is read from the fitted curve at half-maximal effect; % of control where 0% means no effect; nearly all actives have a fitted effect of over 45% in size
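hTERT-immortalized A-T patient fibroblasts (F2112), 500 cells/well in OPTI-MEM, 1% FBS, got compounds for 60 min, then NCS for 30 min at 37C. Lysates were then assayed for phospho-KAP-1 by AlphaLISA (anti-pKAP1 donor, anti-KAP1 acceptor beads), 6 hr at 25C.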
KCNH2 3.1 inh: blocks the human KCNH2 3.1 channel isoform. U2OS KCNH2 3.1, thallium flux FluxOr; hits give low values. activity change, % (tested at about 1.8 µM). hit rate 0.95% among 340,000;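 active = maximum activity change below -70%; inconclusive = maximum activity change from -70% to -50%; inactive = maximum activity change above -50%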;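 also: thallium influx rate constant from kinetic fluorescence after stimulation buffer; % is scaled to controls: 0 for no effect and ±100 for the full control effect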
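Thallium flux read-out: FluxOr dye with Red40 quencher in HBSS/HEPES, 45 min at RT. Rate constants from kinetic reads were normalized to positive and negative DMSO controls. Cells: U2OS virally expressing the 3.1 isoform.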
ALOX12 inh: blocks human arachidonate 12S-lipoxygenase | purified 12hLO, xylenol orange hydroperoxide absorbance | Potency, µM (doses to about 108 µM), for the others: top-dose activity change, negative = inhibition, usual class: inhibitors | hit rate 1.1% among 580,000 | AID 1671190; also: potency is read from the fitted curve at half-maximal effect; % is scaled to controls: 0 for no effect and ±100 for the full control effect
Target sequence (P18054 whole entry, looked up): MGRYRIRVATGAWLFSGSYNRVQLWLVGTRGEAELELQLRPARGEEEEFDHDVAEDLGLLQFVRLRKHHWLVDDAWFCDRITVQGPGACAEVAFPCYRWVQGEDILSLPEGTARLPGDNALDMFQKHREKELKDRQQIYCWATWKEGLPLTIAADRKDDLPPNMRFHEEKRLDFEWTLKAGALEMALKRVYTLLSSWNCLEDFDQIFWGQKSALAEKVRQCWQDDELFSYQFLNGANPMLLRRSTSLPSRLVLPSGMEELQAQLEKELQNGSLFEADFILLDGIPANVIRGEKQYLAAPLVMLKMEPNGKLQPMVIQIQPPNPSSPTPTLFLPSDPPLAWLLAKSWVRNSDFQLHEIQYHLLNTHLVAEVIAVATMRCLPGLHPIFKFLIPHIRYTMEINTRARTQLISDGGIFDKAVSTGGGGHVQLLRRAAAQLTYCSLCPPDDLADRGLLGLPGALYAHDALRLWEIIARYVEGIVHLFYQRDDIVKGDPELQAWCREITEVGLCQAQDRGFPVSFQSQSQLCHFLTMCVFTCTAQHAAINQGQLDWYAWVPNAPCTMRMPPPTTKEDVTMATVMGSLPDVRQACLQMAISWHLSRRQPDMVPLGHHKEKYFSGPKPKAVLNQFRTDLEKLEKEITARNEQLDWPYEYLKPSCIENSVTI
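Purified human 12hLO at 150 nM in 25 mM Hepes, 0.01% Triton X-100, pH 7.0, preincubated 15 min at room temperature with compound. Reaction started with 40 uM arachidonic acid, 30 min at room temperature. Hydroperoxide measured by Fe-xylenol orange, 573/405 nm absorbance ratio.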
* = called active by the depositor; ? = inconclusive; . = no result given; ! = a repeat was not active; [ ] = remark or other dose. Unless noted, calls follow the shape of the dose curve; as a rule, active = well fitted curve in the direction sought with a large enough effect; inconclusive = small, poorly fitted or top-dose-only effect, or another doubt; inactive = no such curve, though single readings can be large; an effect the other way counts as inactive or inconclusive.

SMILES	hERG WT inh	A-T KAP1 phos	KCNH2 3.1 inh	ALOX12 inh
CC(C)N1CC2CCC(C1)N2Cc1ccc(-c2cncnc2)cc1	.	.	.	3%[176 µM]
CCOC(=O)C1(c2ccccc2)CCN(CCC(=O)Nc2ccc(OC)cc2)CC1	56	.	-32	-8%
COc1ccc(CN2CCN(C(=O)COc3ccc4ccccc4c3)CC2)c(OC)c1	-24	-1%	-93*	?
CC(C)CC(=O)N1CCC2(CC1)c1nccn1-c1ccccc1CN2C	.	.	.	23%
C#C[C@H]1CN2CC[C@H]1C[C@@H]2CNCc1cccc(Cl)c1	.	.	.	67%[176 µM]
C=CCN1C(=O)C2(C(C(=O)OCC)=C(N)Oc3ccccc32)c2c1c1ccccc1oc2=O (stereo not given)	-3	-5%	-109*	0%
Cc1nc2cc(C(F)(F)F)ccc2n1C1CCN(Cc2nnnn2Cc2ccc3c(c2)OCO3)CC1	-16	28%	-77*	?
COc1ccc([C@H]2C[C@@H](O)[C@@H](O)[C@@H]2NCC(C)C)cc1	.	.	.	0%[176 µM]
COc1ccc(/C=C/C2=CCN(C)CC2)cc1	1	0%	9	-2%
Cc1ccc(/C=C2\C(=O)NC(=O)N(Cc3ccccc3Cl)C2=O)o1	4	-4%	9	32µM*
COc1ccc2c(c1)c(C(=O)O)c(C)n2CC(C)C	0	3%	8	10%
CCOC(=O)C1(c2ccccc2)CCN(CCC(=O)Nc2cccc(Br)c2)CC1	-38	4%	?	20µM*
Cn1cc(CN2CCOC[C@H](O)C2)c2ccccc21	.	.	.	1%[176 µM]
O=[N+]([O-])c1ccc(N(CCO)CCO)c2c1no[n+]2[O-]	-34	.	-92*	-7%
Cc1ccc(NC(=O)N(Cc2ccc3c(c2)OCO3)C2CCN(Cc3ccccc3)CC2)cc1Cl	.	.	.	45µM*
C=C(C=O)C[C@@H]1C[C@H](O)C2OC3C[C@]4(C)OC5/C=C\CC6OC7C(CC=CCC6OC5CCCC4OC3CC2O1)OC1CC2OC3CC(=O)OC3C[C@@H](C)C[C@@]2(C)OC1C[C@@H]7C (stereo not given in full)	-3	25µM*	25	-1%
CC(=O)N1CC(=O)Nc2ccc(Cl)cc2C1c1ccccc1 (stereo not given)	33	25µM*	8	0%
CC[C@H]1CN2CC[C@H]1C[C@@H]2CN(Cc1ccc(SC)cc1)Cc1ccc(SC)cc1	.	.	.	-24%[176 µM]
Cc1nc(-c2ccccc2Br)cc([C@H]2CN3CC[C@H]2C[C@@H]3CNC(=O)Nc2ccc(Cl)cc2)n1	.	.	.	-38%
O=C(NC[C@H]1C[C@@H]2CCN1C[C@@H]2CN1CCC(Cc2ccccc2)CC1)c1ccc(C(F)(F)F)cc1	.	.	.	12%
CC[C@H]1CN2CC[C@H]1C[C@@H]2CNCc1cccs1	.	.	.	56%[176 µM]
CC(C)CCn1c(N)c(C(=O)NCc2cccs2)c2nc3ccccc3nc21	-20	28µM*	-9	16%
CC1OC(=O)[C@@H](C(C)C)NC(=O)C(C(C)C)OC(=O)[C@H](C(C)C)NC(=O)C(C)OC(=O)[C@@H](C(C)C)NC(=O)C(C(C)C)OC(=O)[C@H](C(C)C)NC(=O)C(C)OC(=O)[C@@H](C(C)C)NC(=O)C(C(C)C)OC(=O)[C@H](C(C)C)NC1=O (stereo not given in full)	.	.	.	2%
CC(C)CN1CCN(c2ccc(Cl)nn2)C(=O)C1	.	.	.	40%[176 µM]
COc1ccc(-c2cc([C@H]3CN4CC[C@H]3C[C@@H]4CNC(=O)Nc3ccccc3)n(C)n2)cc1	.	.	.	33%
SMILES	hERG WT inh	A-T KAP1 phos	KCNH2 3.1 inh	ALOX12 inh
CCOc1ccc(N2C(=O)/C(=C/c3ccc(C)o3)C(=O)NC2=S)cc1	4	-15%	13	?
CCC[N+]12CCC(CC1)C(C(O)(c1ccccc1)c1ccccc1)C2 (stereo not given)	-3	-9%	15	?
CCCNC(=O)OC[C@H]1C[C@@H]2CCN1C[C@@H]2c1cc(-c2ccccc2OC)nc(C)n1	.	.	.	18%[176 µM]
CC(=O)N1CC(=O)Nc2ccc(F)cc2C1c1ccccc1 (stereo not given)	-34	7%	-2	?
CN1CCN2C(=O)N(Cc3cccnc3)C[C@H]2C1	.	.	.	0%[176 µM]
COc1ccc(-c2cc([C@H]3CN4CC[C@H]3C[C@@H]4CNS(=O)(=O)c3ccc(C)cc3)n(C)n2)cc1OC	.	.	.	27%
O=C(Nc1ccc2n(c1=O)C[C@H]1C[C@@H]2CN(C(=O)NC2CCCCC2)C1)c1ccco1	.	.	.	51%[176 µM]
NC(=O)c1cn(C2OC(CO)C(O)C2O)c2ncnc(N)c12 (stereo not given)	-6	-20%	7	18µM*!
COc1ccc(CN2CC=C(c3ccc(F)cc3)CC2)cc1Br	11	-4%	-139*	-16%
O=C(Cn1cc(C=C2C(=O)NC(=O)NC2=O)c2ccccc21)NCC1CCCO1 (stereo not given)	0	5%	2	13µM*
Cc1nc2cc(C(F)(F)F)ccc2n1C1CCN(Cc2nnnn2Cc2cccs2)CC1	-20	8%	-75*	33%
NC1(C(=O)O)CCCc2ccc(N(CCCl)CCCl)cc21 (stereo not given)	-1	.	1	-13%
CCN(CC)CCOC(=O)C(O)(c1ccccc1)c1ccccc1	31	-1%	-5	-18%
COc1ccc(C(=O)C2CN(C)CC2c2ccc(Cl)cc2)cc1 (stereo not given)	61	-2%	-13	?
COc1ccc2c(c[n+](C)c3c4cc5c(cc4ccc23)OCO5)c1OC	.	.	.	9.7µM*!
O=C(c1ccoc1)N1[C@H]2CC[C@@H]1c1cnc(-c3ccccc3)nc1C2	.	.	.	-6%
CN1CC(C(=O)c2ccc([N+](=O)[O-])cc2)C(c2ccc(Cl)cc2)C1 (stereo not given)	-13	-3%	-73*	?
COC(=O)C1=C(C)NC(=S)NC1c1ccc(N(CCCl)CCCl)cc1Cl (stereo not given)	-13	.	.	35µM*
CC1(C)C[C@H]2C=C(C=O)[C@]3(C=O)C[C@]3(C)[C@H]2C1	-2	3.5µM*	-12	-18%
COc1cc(O)c(C(=O)O)c(-c2cc(O)c(O)cc2C)c1	2	19%	6	3.2µM*
OCC1CN(C2CCC2)CC12CCNCC2 (stereo not given)	.	.	.	49%
Cc1ccc(C(=O)N2[C@H]3CC[C@@H]2c2cnc(-c4ccc(F)cc4)nc2C3)cn1	.	.	.	40µM*
CN1CCN(Cc2cc(=O)n3ccsc3n2)CC1	6	14%	-81*	0%
O=C(CN1CC=C(c2ccccc2)CC1)NC(=O)NCc1ccco1	-8	-3%	-90*	-23%
